Data taken from article PMC4336329 (PLoS ONE, 2015).
In all, about 310,000 compounds went through this assay and about 14,000 (4.5%) showed an effect of 50% or more. Effects have a minus sign here. The list comes from a sample in which strong results are over-represented; it also holds similar structures and randomly drawn compounds.

Biological target: human ether-à-go-go-related gene (hERG) potassium channel (human, UniProt Q12809)
Test: primary screen, population patch clamp on CHO cells stably expressing hERG; higher = less effect of the substance
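Also: peak tail current of the secondary pulse compared with the same well before compound.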

Sequence of human ether-à-go-go-related gene (hERG) potassium channel (Q12809 whole entry, looked up): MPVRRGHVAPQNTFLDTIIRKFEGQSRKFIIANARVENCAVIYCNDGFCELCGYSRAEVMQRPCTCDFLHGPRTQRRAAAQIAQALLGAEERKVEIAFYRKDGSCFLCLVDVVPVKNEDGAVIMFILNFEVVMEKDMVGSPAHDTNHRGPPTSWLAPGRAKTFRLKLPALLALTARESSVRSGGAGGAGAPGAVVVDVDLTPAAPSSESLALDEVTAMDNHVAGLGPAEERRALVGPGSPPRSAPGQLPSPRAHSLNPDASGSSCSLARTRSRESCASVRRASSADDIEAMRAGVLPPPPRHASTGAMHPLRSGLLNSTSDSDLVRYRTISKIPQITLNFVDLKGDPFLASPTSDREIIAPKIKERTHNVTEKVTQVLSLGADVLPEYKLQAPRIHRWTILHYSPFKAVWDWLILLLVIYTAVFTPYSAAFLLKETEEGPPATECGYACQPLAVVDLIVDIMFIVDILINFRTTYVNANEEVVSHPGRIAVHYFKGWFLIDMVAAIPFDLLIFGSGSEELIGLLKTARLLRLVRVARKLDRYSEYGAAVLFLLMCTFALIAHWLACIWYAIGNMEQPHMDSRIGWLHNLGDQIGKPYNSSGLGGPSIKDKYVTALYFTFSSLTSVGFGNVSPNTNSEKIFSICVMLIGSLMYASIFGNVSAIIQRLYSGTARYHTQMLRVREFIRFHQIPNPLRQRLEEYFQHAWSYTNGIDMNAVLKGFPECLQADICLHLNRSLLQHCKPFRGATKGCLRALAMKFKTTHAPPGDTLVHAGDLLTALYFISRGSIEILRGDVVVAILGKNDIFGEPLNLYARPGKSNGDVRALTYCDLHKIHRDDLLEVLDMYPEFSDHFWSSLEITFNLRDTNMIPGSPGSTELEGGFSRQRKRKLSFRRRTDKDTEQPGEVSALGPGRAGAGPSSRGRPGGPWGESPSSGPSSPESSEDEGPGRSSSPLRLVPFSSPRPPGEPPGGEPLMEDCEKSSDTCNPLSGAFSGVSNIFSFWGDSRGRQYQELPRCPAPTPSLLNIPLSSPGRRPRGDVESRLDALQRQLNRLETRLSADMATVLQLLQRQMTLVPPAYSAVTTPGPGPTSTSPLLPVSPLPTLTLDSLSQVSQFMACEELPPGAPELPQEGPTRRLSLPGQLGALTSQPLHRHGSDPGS

SMILES	hERG current change (%, negative = inhibition) at 10uM [%]
COc1ccc(-c2cc(C(=O)N3CCN(c4ccccc4)CC3)c3ccccc3n2)cc1	5.37
Cc1ccc(NC(=O)COC(=O)Cc2cccs2)cc1S(=O)(=O)N1CCOCC1	-23.5
Cc1ccc(NC(=O)C(=O)NCCN2CCN(S(C)(=O)=O)CC2)cc1	19.6
CCc1cc2c(cc3c(=O)n(CC(=O)NCCCN4CCCCCC4)nc(CC)n32)s1	-72.7
CC(C)c1c(O)nc(SCc2ccccc2)[nH]c1=O	11.5
CC(=O)N1CCc2c(sc3c2c(=O)n(Cc2ccccc2)c(=O)n3CC(=O)NCC2CCCO2)C1 (stereo not drawn)	-21.6
CCOCCCNC(=O)C(NC(=O)c1cnccn1)c1ccc(C)cc1 (stereo not drawn)	30.4
Cc1sc(NC(=O)Cc2ccc3c(c2)OCO3)nc1-c1ccc2c(c1)CCN2C(=O)c1ccccc1F	-0.586
OCC(O)C(O)C(O)C(O)C1NCCS1 (stereo not drawn)	0.867
Cl.N=c1sccn1CC(=O)NC(c1ccccc1)c1ccccc1	-63.3
COc1ccccc1OCCOc1ccc(/C=C2\C(=N)N3N=C(S(C)(=O)=O)SC3=NC2=O)cc1	12
Cc1cc(C)c2c(=O)n(CC(=O)NCCCN3CCN(c4ccccc4F)CC3)sc2n1	-55.3
O=C(c1ccc2c(c1)OCCCO2)N1CCCCC1	11.7
CC1CCCN(C(=O)CNC(=O)Cn2ccc3ccccc3c2=O)C1 (stereo not drawn)	-5.78
Cc1ccc(S(=O)(=O)Cc2ccc(C(=O)N3CCN(c4cccc(C)c4C)CC3)o2)cc1	-7.95
COc1ccc(C(=O)C2CCCN(Cc3cc(C)c(O)c(C)c3)C2)c(OC)c1 (stereo not drawn)	-61
COc1ccc(Cl)cc1N(CC(=O)N1CCN(Cc2ccccc2)CC1)S(C)(=O)=O	-7.28
COC(=O)c1cc(NC(=O)Cn2nc(C)n3cccc3c2=O)cc(C(=O)OC)c1	4.88
Cn1c(N/N=C/c2c[nH]c3ccccc23)nc2ccccc21	-46.7
CCOC(=O)CSc1nc2cc(C(=O)OC)ccc2c(=O)n1CCN1CCOCC1	-38.4
CCc1ccc(Nc2n[n+](-c3ccccc3)c(-c3ccc(OC)c(Br)c3)s2)cc1.[Cl-]	-44
CC(=O)c1cccc(NC(=O)CCOc2ccccc2)c1	6.88

SMILES	hERG current change (%, negative = inhibition) at 10uM [%]
COC(=O)c1c(NC(=O)Cc2ccccc2)sc2c1CC(C)(C)NC2(C)C	-11.1
COc1ccc(C(=O)c2cnc[nH]2)cc1OC	10.9
CCCCN(C)CCNC(=O)CN1C(=O)CSc2ccc(S(=O)(=O)N3CCCC3)cc21	-3.28
CCN(CC)c1ccc(S(=O)(=O)N(CC)CC)cc1NC(=O)C1CCCC1	-13.6
CCN(c1ccccc1)S(=O)(=O)c1ccc(Cl)c(NC(=O)CN2CCN(C)CC2)c1	-59.2
CN1CCN(c2ccccc2NC(=O)c2ccc([N+](=O)[O-])cc2Cl)CC1	-34.9
N#Cc1cc2c(=O)n3ccccc3nc2n(CCCN2CCOCC2)c1=O	-24.3
CCN(CC)CCCNC(=O)c1cc2c(Cl)nc3ccccc3c2s1	-47.1
CC(C)C(=O)Nc1c2c(nc3c1CCC3)CCCC2	5.23
CC(=O)N1N=C(c2cccs2)CC1c1cccs1 (stereo not drawn)	5.99
CCc1nn2c(=O)cc(COC(=O)c3ccc(SC)cc3OC)nc2s1	-18.7
O=C(N/N=C\c1cccc(Cl)c1)c1ccc(Cn2cccn2)o1	-71.2
CCOC(=O)Nc1cccc2ccccc12	1.14
NC(=O)c1cn(C2CCCCC2)c2ccccc2c1=O	-65.2
Cc1nc2ccc(NC(=O)Cc3cccs3)cc2s1	11
CC(C)(C)c1ccccc1OCC(O)CN1CCN(c2ccccn2)CC1.Cl (stereo not drawn)	-48.8
O=C(COc1ccc2oc(-c3ccccc3)cc(=O)c2c1)Nc1ccccc1	-2.43
CN(C(=O)COC(=O)c1ccc2c(c1)OCO2)C1CCS(=O)(=O)C1 (stereo not drawn)	9.31
CN(C)S(=O)(=O)c1ccc(C(=O)N2CC(=O)Nc3ccc(F)cc3C2c2ccc(F)cc2)cc1 (stereo not drawn)	-21
CCCCn1nnnc1SCC(=O)Nc1ccc(C)cc1	2.26
CCOC(=O)C(C)On1c(-n2nc(C)cc2C)nc2ccccc2c1=O (stereo not drawn)	9.29
COc1ccc(Cn2nnnc2C(c2cc3cccc(C)c3[nH]c2=O)N2CCN(C)CC2)cc1 (stereo not drawn)	29.6

SMILES	hERG current change (%, negative = inhibition) at 10uM [%]
CCCC/C(C)=N\NC(=O)CNS(=O)(=O)c1ccc([N+](=O)[O-])cc1	-2.14
O=C(Nc1ccc(F)cc1)Nc1ccc2ccccc2n1	14.2
COc1ccccc1OC[C@H](O)CO	24
COc1ccc(C(c2nnnn2C2CCCCC2)N2CCN(C)CC2)c(OC)c1 (stereo not drawn)	-4.87
CCOc1ccc(S(=O)(=O)N(CC(=O)Nc2cccnc2)c2ccc(F)cc2)cc1	2.96
CCN(CC)CCCN1C=C2C(=O)C(C)(OC(=O)CCc3ccccc3)C(=O)C=C2C=C1c1ccc(C#N)cc1 (stereo not drawn)	-37.6
Cc1c(NC(=O)COC(=O)CSc2ccc(C(N)=O)cc2[N+](=O)[O-])c(=O)n(-c2ccccc2)n1C	23.1
O=C(Nc1ccc2ccccc2c1)/C(=C/c1cccc(Br)c1)NC(=O)c1ccco1	-68.6
COc1ccc(-c2cccc(C(=O)Nc3ccc(C)cc3)c2)cc1	16.9
CC1CCN(C(=O)C2CCN(S(=O)(=O)c3ccc(-n4cnnn4)cc3)CC2)CC1	-13.7
COc1ccc(C(=O)CSc2nnc(NC(=O)C3CC(=O)N(c4cccc(OC)c4)C3)s2)cc1 (stereo not drawn)	15.6
COc1cc(/C=C/c2ccc(O)cc2)cc(OC)c1	-2.2
CCn1c(SCC(=O)Nc2nccs2)nnc1-c1ccco1	-10.7
O=C1CN(C(=O)c2ccccc2Br)C(c2ccc(F)cc2)c2cc(F)ccc2N1 (stereo not drawn)	-61.6
CCN1CCN(C(=S)Nc2sc(C)c(-c3ccccc3)c2C(=O)OC)CC1	15.3
CC1CC(C)CN(CC(=O)c2cccs2)C1 (stereo not drawn)	-9.99
O=C(CN1CCOCC1)Nc1ccc(OCc2ccccc2)cc1	-21.3
Cc1occc1-c1nnc(SCC(=O)Nc2nccs2)n1Cc1ccco1	-75.4
Cc1cccc2sc(NC(=O)C3CCN(C(=O)c4ccco4)CC3)nc12	-71.6
CCn1c(/C=C2\C(=O)Nc3ccccc32)nc2ccccc2c1=O	-18.3
CCOc1ccc(NC(=S)N2CCCN(Cc3cc(C)ccc3C)C2)cc1	-57.8
Cc1ccc(CNC(=O)CN(c2cccc([N+](=O)[O-])c2)S(=O)(=O)c2ccccc2)cc1	-25
